PLK1 PBD inh = blocks phosphopeptide binding to human PLK1 polo-box domain. Plk1 PBD binding of FITC phosphopeptide, fluorescence polarization. Potency, µM, actives largely listed as inhibitors. hit rate 2.8% among 360,000. AID 720504; further: series mostly up to about 57 µM; nearly all actives have a fitted effect of over 65% in size
PI5P4Ka inh = PI5P4K alpha (human) kinase inhibition; P48426; PI5P4Kalpha enzyme, ADP-Glo luminescence, 60 min; hits give low values; max response, %; hit rate 1.2% among 330,000; AID 652105; active means max response of -50% or lower; inconclusive means between -30% and -50%; inactive means -30% or higher; further: value at the top dose of about 77 µM
Target sequence (P48426 whole entry, looked up): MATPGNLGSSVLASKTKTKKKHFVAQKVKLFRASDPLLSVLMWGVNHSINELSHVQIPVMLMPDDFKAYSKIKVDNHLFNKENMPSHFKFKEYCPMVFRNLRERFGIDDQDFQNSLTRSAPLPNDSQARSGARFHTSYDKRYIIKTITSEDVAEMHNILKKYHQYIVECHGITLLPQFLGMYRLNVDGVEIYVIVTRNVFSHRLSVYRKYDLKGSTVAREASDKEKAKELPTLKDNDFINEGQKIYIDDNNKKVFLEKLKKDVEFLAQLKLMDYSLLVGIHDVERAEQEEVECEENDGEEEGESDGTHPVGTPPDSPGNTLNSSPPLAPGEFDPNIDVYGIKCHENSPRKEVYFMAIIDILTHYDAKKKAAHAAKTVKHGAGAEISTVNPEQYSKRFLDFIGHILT
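Human PI5P4Kalpha with substrate in 0.038 M HEPES pH 7.4, 0.28 mM EGTA, 0.1% CHAPS, 5% DMSO; reaction started with 5 microM ATP (final), 60 min at room temperature. ADP formed read by ADP-Glo luminescence.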
G9a inh = inhibitors of human histone lysine methyltransferase G9a | Q96KQ7 | G9a H3K9 monomethylation, AlphaScreen, 2 h | Potency, µM (highest dose often 102 µM), hits mostly inhibitors | hit rate 8.8% among 350,000; further: nearly all actives have a fitted effect of over 75% in size
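Methyltransferase reactions run at room temperature for 2 h (20 nM enzyme, 500 nM biotin-H3K9 peptide, 20 uM SAM) after a 15 min compound preincubation; product detected by AlphaScreen beads and anti-H3K9me1 antibody.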
JMJD2A Tudor = inhibitors of human JMJD2A Tudor domain; O75164; AlphaScreen JMJD2A-Tudor / H3K4me3 peptide binding; Potency, µM (titrated, usually from 114 µM), most hits filed as inhibitors; hit rate 4.4% among 390,000; AID 504339; further: nearly all actives have a fitted effect of over 50% in size
BAZ2B inh = blocks human BAZ2B; Q9UIF8; AlphaScreen BAZ2B-H3K14Ac peptide displacement; Potency, µM (doses to about 114 µM), actives largely listed as inhibitors; hit rate 4.4% among 360,000; AID 504333; further: nearly all actives have a fitted effect of over 60% in size
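In this displacement format the biotinylated H3(5-23) peptide acetylated at Lys14 serves as ligand at 50 nM, with BAZ2B at 50 nM in PBS pH 7.4 containing 0.01% Tween-20. Donor and acceptor beads are 10 ug/mL final.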
HP1b chromo inh = inhibitors of HP1-beta chromodomain binding to methylated histone tails | P83916 | AlphaScreen HP1-beta / biotin-H3K9me3 peptide binding | Potency, µM (doses to about 114 µM), most hits filed as inhibitors | hit rate 0.56% among 390,000 | AID 540317; further: nearly all actives have a fitted effect of over 70% in size
Target sequence (P83916 whole entry, looked up): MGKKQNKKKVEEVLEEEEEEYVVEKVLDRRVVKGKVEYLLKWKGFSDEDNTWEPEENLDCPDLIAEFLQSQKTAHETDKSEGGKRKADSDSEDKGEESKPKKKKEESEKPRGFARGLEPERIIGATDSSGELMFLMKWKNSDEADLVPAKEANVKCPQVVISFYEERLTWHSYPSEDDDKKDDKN
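AlphaScreen: HP1-beta (50 nM) preformed 30 min with biotin-H3(1-18)K9me3 peptide (50 nM) in PBS pH 7.4, 0.01% Tween-20. Compound added for 30 min at RT, then streptavidin donor/nickel chelate acceptor beads (10 ug/mL) for 30 min.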
Numbers stand for hits; 0 = inactive; ? = inconclusive; - = no result shown; ! = not active in a repeat; [ ] = dose if it differs, or a comment. Most compounds without a hit are left out; they make up all but 12% or so of the library. Unless noted, the call rests on the fitted dose curve; in most records, active means well fitted curve in the direction sought with a large enough effect; inconclusive means small, poorly fitted or top-dose-only effect, or another doubt; inactive means no such curve, though single readings can be large; an effect the other way counts as inactive or inconclusive.

SMILES | PLK1 PBD inh | PI5P4Ka inh | G9a inh | JMJD2A Tudor | BAZ2B inh | HP1b chromo inh
COc1ccc(-c2noc(-c3ccc(N4CCC(C)CC4)c([N+](=O)[O-])c3)n2)cc1OC | - | - | 0 | 0 | ? | 0
CN(Cc1ccccc1)C(=O)c1cccc(NC(=O)Cc2ccc(NC(=O)C3CCN(C(=O)C4CC4)CC3)cc2)c1 | 0 | 0 | - | 0 | - | 0
COc1ccc(C(C)=O)cc1COC(=O)CNC(=O)c1ccc(Cl)cc1 | ? | 0 | 50.1µM | 0 | 0 | 0
O=C(NC(=S)Nc1ccc(N2CCN(C(=O)c3ccccc3)CC2)cc1)c1cccs1 | 0 | 0 | ? | ? | 0 | ?
CC1CC(C)(C)NC(=S)N1CC(=O)NCc1ccc(Cl)cc1 (configuration not stated) | 0 | 0 | 28µM | 0 | 0 | 0
CCC(C(=O)NC1CCCCC1)n1c(SCc2cccc(C)c2)nc2ccncc21 (configuration not stated) | 0 | 0 | 50µM! | 0 | 0 | 0
CSc1ccc(/C=N/n2c(C3CCCCC3)n[nH]c2=S)cc1 | 0 | 0 | 11µM | ? | ? | ?
O=C(Oc1ccc(=O)n(-c2ccccc2)n1)c1ccc(Cl)cc1 | ? | 0 | - | 0[11.4 µM] | 0 | 0
CNc1ccccc1C(C)(C)c1cc(C)[nH]n1 | 8.44µM | 0 | 0 | ? | 0 | 0
Cc1ccc(N(C)C(=O)c2cc(S(=O)(=O)N3CCCC3)cn2C)cc1 | 0 | 0 | - | 0 | 0 | 0
CCCc1[nH]n(-c2ccc([N+](=O)[O-])cc2)c(=O)c1C=NCCCn1ccnc1 | 0 | 0 | 0[12.7 µM] | 0 | 50.1µM | 0
CC(=O)N(c1ccccc1)c1nc(/C=C/C(=O)O)cs1 | 0 | 0 | 0 | 0 | 0 | 0
CCCS(=O)(=O)N1CCN(Cc2ccccc2C(F)(F)F)CC1 | 0 | - | 10µM | 20µM | 0 | ?
C[C@H](CO)N1C[C@H](C)[C@@H](CN(C)Cc2ccc(C(=O)O)cc2)Oc2ncc(Br)cc2C1=O | 0 | 0 | - | - | - | -
CC(C)CC(OC(=O)CNC(=O)c1ccccc1)C(=O)Nc1cc(C(F)(F)F)ccc1Cl (configuration not stated) | - | - | - | 0 | - | -
O=C(COC(=O)/C=C/c1ccco1)NCc1ccccc1Cl | 0 | 0 | 45µM | 0 | 0 | 0
O=C(COC(=O)c1ncc(Cl)c(Cl)c1Cl)Nc1ccc(Cl)cn1 | 0 | 0 | 45µM | 0 | 0 | 0
CC(OC(=O)CCc1nc2ccccc2[nH]c1=O)C(=O)c1ccccc1 (configuration not stated) | 0 | 0 | 79µM | 0 | 0 | 0
Nc1cc(N)cc(-c2nc3ccccc3o2)c1 | 0 | 0 | - | ? | - | 0
O=C1CC(NS(=O)(=O)c2ccc([N+](=O)[O-])cc2)CN1c1ccc(Cl)cc1 (configuration not stated) | 0 | 0 | 0[0.501 µM] | 0 | 0 | 0
Cc1ccc(C(=O)O)cc1Nc1nc2ccccc2n2nnnc12 | - | - | 0 | 32µM | ? | 0
Cc1cc(C)c(NC(=O)CSc2nc(C)cc(C)c2C#N)c(C)c1 | - | - | 0 | 0 | 0 | 0
CCOC(=O)/C(=N\Nc1cccc(Cl)c1)Sc1nnc(-c2ccc(OC)cc2)n1C | 0 | 0 | 8.9µM | 0 | 0 | 0
CN(C)CC(C)(C)CNC(=O)C1CCN(CCCc2ccccc2)CC1 | 0 | 0 | ? | 56µM | 0 | 0
Cc1cc(NC(=O)c2ccc3[nH]c(C)c(C)c3c2)ccn1 | 0 | 0 | ? | 0 | 50µM | 0
SMILES | PLK1 PBD inh | PI5P4Ka inh | G9a inh | JMJD2A Tudor | BAZ2B inh | HP1b chromo inh
NCCS(=O)O | - | - | 19µM! | - | - | -
CC(=O)Nc1ccc(SCC(=O)NNC(=O)CN(C)S(=O)(=O)c2ccc(C)cc2)cc1 | 0 | 0 | 45µM | 0 | 0 | 0
COc1ccc(CCNC(=O)c2cnc3sc(N4CCC(C)CC4)nn3c2=O)cc1OC | - | - | 0 | 0 | 0 | 0
Cc1[nH]n(-c2ccccc2)c(=O)c1C=Nc1cccc(F)c1 | 0 | 0 | 45µM | 0 | 0 | 0
COc1ccc(S(=O)(=O)NCCCN2CCCC2=O)cc1OC | 0 | 0 | ? | 0 | 0 | 0
CCN(CC)c1ccc(NC(=O)/C=C\c2ccccc2Cl)cc1 | 0 | - | 3.5µM | ? | ? | 0
Cc1ccc(CS(=O)(=O)c2cn(CC(=O)N3CCOCC3)c3ccccc23)cc1 | 0 | 0 | - | 0 | 0 | 0
Cc1ccc(-c2ccccc2NC(=O)CCl)o1 | 0 | 0 | 0 | 0 | ? | 0
Cc1cccc(NC(=S)N/N=C/c2ccc([N+](=O)[O-])s2)c1 | 0 | 0 | ? | 56µM | 10µM | ?
CCCN1CCN(CCNC(=O)Nc2cc(OC)cc(OC)c2)CC1 | - | - | 0 | 0 | 0 | 0
COc1ccc(NC2(c3ccc(Cl)cc3)C(=O)c3ccccc3C2=O)cc1 | 0 | 0 | 28µM | 56µM | 14µM | 14µM
O=S(=O)(CCN(CCS(=O)(=O)C(F)(F)F)CC1CCCO1)C(F)(F)F (configuration not stated) | 27µM | - | ? | 0 | 0 | ?
COc1cccc(Oc2ccc(S(=O)(=O)N3CCCC3)cc2[N+](=O)[O-])c1 | 0 | 0 | 0 | 0 | ? | 0
CC(Sc1nnc(N)s1)c1ccccc1Cl (configuration not stated) | ? | 0 | 39.8µM | 0 | 0 | 0
Cc1nc2nc(SCC(=O)NC3CCC(C)CC3)nn2c(C)c1Cc1ccccc1 (configuration not stated) | - | - | 0 | 0 | 0 | 0
COC(=O)c1ccc(NC(=O)C(C)Sc2nc(=O)cc(N)n2CCc2ccccc2)cc1 (configuration not stated) | - | - | ? | 0 | ? | 0
CCN(CC)S(=O)(=O)c1cccc(C(=O)N2CC(O)CC2C(=O)OC)c1 (configuration not stated) | 30µM | 0 | 0 | 0[11.4 µM] | 0 | 0
Cc1cc(C(=O)N/N=C/c2cccc([N+](=O)[O-])c2)c2ccccc2n1 | 0 | 0 | 0 | 0 | 0 | 0
O=c1cc(CN2CCN(S(=O)(=O)c3ccc4c(c3)OCCO4)CC2)c2ccc(O)cc2o1 | 0 | - | 50µM | 0 | 0 | 0
CSCCC(NC=C1C(=O)OC(C)(C)OC1=O)C(=O)O (configuration not stated) | 0 | 0 | 0 | 79µM | 0 | 0
Cc1ccc(/C=[N+](\[O-])c2ccc(N(C)C)cc2)c2nsnc12 | ? | 0 | 8.9µM | 25µM | 32µM | 28µM
O=C(CN1C(=O)N/C(=C\c2cccn2-c2cccc(C(=O)O)c2)C1=O)Nc1ccccc1F | - | - | - | 0 | - | -
CCOc1ccc(-c2nnc3ccc(SCc4ccc(C(=O)OC)o4)nn23)cc1 | 0 | - | 11µM | 0 | 0 | 0
C=CCN1C(=O)C(O)(CC(=O)c2ccc(OC)cc2OC)c2cc(Br)ccc21 (configuration not stated) | 8.4µM | ? | 0 | 0[11.4 µM] | 0 | 0
Cc1ccc(-c2nc(CSCC(=O)N3CCN(c4ccccn4)CC3)c(C)o2)cc1 | 0 | 0 | ? | 0 | 0 | 0
Cc1cccc(OCC(=O)OCC(=O)Nc2sccc2C(N)=O)c1 | 0 | 0 | - | 0 | - | 0
CC(C)Oc1ccccc1OCCN(C)C | 0 | 0 | 12.6µM | 31.6µM | 44.7µM | ?
CN(CC(=O)NCc1ccc(Cl)cc1)S(=O)(=O)c1ccc2[nH]c3c(c2c1)CCCC3 | - | - | 10µM | ? | 0 | 0
